POLH inh – inhibitors of human DNA polymerase eta. Q9Y253. recombinant Pol eta, fluorescent DNA replication assay. Potency, µM (highest dose often 114 µM), without a hit: at the highest dose activity change, negative = inhibition, most hits filed as inhibitors. 1.2% of 390,000 active. AID 588591; also: % is scaled to controls: 0 for no effect and ±100 for the full control effect
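Pol eta (10 nM) was preincubated with compounds for 15 min at room temperature, after which fluorescent replication substrate (50 nM final) was added to start the reaction. Fluorescence was read kinetically at 0 and 10 min.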
APEX1 inh – APE1 (human) endonuclease inhibition; recombinant APE1, TAMRA/BHQ-2 abasic DNA cleavage fluorescence; Potency, µM (titrated, usually from 65.8 µM), inactives show at the highest dose activity change, negative = inhibition, hits mostly inhibitors; 0.35% of 350,000 active;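 also: plate controls were vehicle for no effect and reference inhibitor for full effect; nearly all actives have a fitted effect of over 55% in size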
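APE1 at 0.75 nM preincubated 15 min at room temperature with compound. Reaction then started with 50 nM double-stranded THF-abasic substrate labelled with TAMRA/BHQ-2, and 525/598 nm fluorescence read kinetically. Activity taken as third-minus-first read difference, normalized to DMSO and NSC13755 controls.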
Pol iota inh – blocks human DNA polymerase iota activity; Q9UNA4; Pol iota fluorescent replication assay, 10 min; Potency, µM (highest dose often 115 µM), for inactives: top-dose activity, negative = inhibition, hits mostly inhibitors; 1% of 390,000 active; AID 588590
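Fluorescent replication assay read twice, at 0 min and 10 min after adding 50 nM (final) substrate. Enzyme (10 nM) and compounds were first incubated 15 min at room temperature; enzyme-free buffer wells were negative controls.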
POLB inh – inhibitors of human DNA polymerase beta. P06746. Pol beta primer extension/strand displacement, fluorescence kinetic. Potency, µM (doses to about 114 µM), for the others: at the top dose activity change, negative = inhibition, most hits filed as inhibitors. 1.3% of 340,000 active. AID 485314; also: % is scaled to controls: 0 for no effect and ±100 for the full control effect
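Curves were derived by four-parameter Hill fits of normalized qHTS data. The kinetic fluorescent primer-extension read was taken at 0 and 10 min after 50 nM substrate, following a 15 min room-temperature preincubation of 10 nM enzyme with compounds.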
Pol kappa inh – inhibitors of human DNA polymerase kappa | purified Pol kappa, fluorescent DNA synthesis assay, 10 min | Q9UBT6 | 0.53% of 400,000 active | Potency, µM (highest dose often 107 µM), for inactives: top-dose activity, negative = inhibition, most hits filed as inhibitors; also: % is scaled to controls: 0 for no effect and ±100 for the full control effect
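First, compounds were pin-transferred onto 10 nM Pol kappa. After 15 min at room temperature, substrate was added to 50 nM final. Fluorescence was then measured kinetically at 0 and 10 min.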
L3MBTL1 block – inhibitors of human L3MBTL1; Potency, µM (series often up to 57.1 µM), for inactives: at the top dose activity, negative = inhibition, actives largely listed as inhibitors; AID 485360; 0.66% of 230,000 active; AlphaScreen L3MBTL1–H3K9me1 peptide binding; also: % is scaled to controls: 0 for no effect and ±100 for the full control effect; nearly all actives have a fitted effect of over 60% in size
Target sequence (Q9Y468 whole entry, looked up): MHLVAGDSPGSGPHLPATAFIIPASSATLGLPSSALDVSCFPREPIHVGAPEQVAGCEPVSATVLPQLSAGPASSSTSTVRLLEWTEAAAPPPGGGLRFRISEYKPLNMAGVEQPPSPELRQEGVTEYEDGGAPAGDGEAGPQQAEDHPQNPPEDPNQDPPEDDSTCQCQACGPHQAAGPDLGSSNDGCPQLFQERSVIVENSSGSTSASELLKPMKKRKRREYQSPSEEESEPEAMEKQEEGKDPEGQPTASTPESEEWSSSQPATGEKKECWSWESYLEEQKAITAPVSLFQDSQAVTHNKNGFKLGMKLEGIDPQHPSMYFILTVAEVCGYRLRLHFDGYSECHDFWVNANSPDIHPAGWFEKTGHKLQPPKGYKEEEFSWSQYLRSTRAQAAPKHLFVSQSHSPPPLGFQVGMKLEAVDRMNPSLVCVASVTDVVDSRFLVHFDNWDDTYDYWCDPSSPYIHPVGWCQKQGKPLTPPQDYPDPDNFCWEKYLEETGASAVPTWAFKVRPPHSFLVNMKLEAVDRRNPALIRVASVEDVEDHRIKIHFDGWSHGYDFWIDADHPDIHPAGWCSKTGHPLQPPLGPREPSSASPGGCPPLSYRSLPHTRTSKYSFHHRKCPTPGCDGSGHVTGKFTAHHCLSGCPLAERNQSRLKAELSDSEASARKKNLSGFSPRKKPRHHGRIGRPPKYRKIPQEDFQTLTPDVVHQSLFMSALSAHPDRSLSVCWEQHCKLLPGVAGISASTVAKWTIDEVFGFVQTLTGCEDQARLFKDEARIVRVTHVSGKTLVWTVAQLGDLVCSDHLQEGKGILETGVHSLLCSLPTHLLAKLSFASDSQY
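First, the protein-peptide complex forms for 30 min at room temperature (L3MBTL1 50 nM, biotinylated H3K9me1 peptide 75 nM). Next, compounds are pin-transferred and incubated 30 min. Finally, AlphaScreen beads are added and read after 30 min.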
Numbers without * were called inactive; [ ] = remark or other dose. A selection: hits, their analogues and other compounds. The true share with any hit is near 2.5%. Calls follow the shape of the dose curve; as a rule, active = well fitted curve in the direction sought with a large enough effect; inconclusive = small, poorly fitted or top-dose-only effect, or another doubt; inactive = no such curve, though single readings can be large; an effect the other way counts as inactive or inconclusive. Potency is read from the fitted curve at half-maximal effect.

How did COc1cc2c(cc1OC)-c1c(oc3cc(O)cc(O)c3c1=O)CO2 do in these assays?
APEX1 inh: inconclusive; Pol kappa inh: 32µM*

Results for O=C(Nc1ccccc1)c1ccc2nc(-c3ccco3)c(-c3ccco3)nc2c1 ?
POLH inh: inconclusive; APEX1 inh: 2%; Pol iota inh: 40µM*; POLB inh: 20µM*; Pol kappa inh: 45µM*; L3MBTL1 block: inconclusive

How did O=C(Nc1ccccc1-c1ccccc1)C1CCCCC1 do in these assays?
POLH inh: -10%; APEX1 inh: -4%; Pol iota inh: 89µM*; POLB inh: 29%; Pol kappa inh: -9%; L3MBTL1 block: 2%

Results for COc1ccc(-c2nc3ccccn3c2Nc2ccccc2C)cc1 ?
Pol iota inh: 10%; Pol kappa inh: -7%

How did FC(F)(F)c1nnc2ccc(NCn3nnc4ccccc43)nn12 do in these assays?
POLH inh: 89µM*; APEX1 inh: -1%; Pol iota inh: 0%; POLB inh: -15%; Pol kappa inh: 4%; L3MBTL1 block: inconclusive

Results for O=S1(=O)CCOCCCN1Cc1cccc(Cl)c1 ?
Pol iota inh: 11%; Pol kappa inh: -13%

Results for Cc1cc(=O)[nH]c(/N=C(\N)Nc2ccc(Oc3ccccc3)cc2)n1 ?
POLH inh: -20%; APEX1 inh: -2%; Pol iota inh: 84%; POLB inh: 0%; Pol kappa inh: -3%

Results for O=c1c2c3c(sc2n(CCN2CCCC2)c(=O)n1Cc1ccco1)CCCCC3 ?
POLH inh: 3%; APEX1 inh: 2%; Pol iota inh: 18%; POLB inh: inconclusive; Pol kappa inh: -21%; L3MBTL1 block: -5%

Results for NC(=O)c1c(NC(=O)c2ccc([N+](=O)[O-])o2)sc2c1CCCC2 ?
POLH inh: 8%; APEX1 inh: -7%; Pol iota inh: 94%; POLB inh: 62%; Pol kappa inh: 4%

Results for COc1ccc(NC(=O)CN(C)C(=O)CSc2nc3ccccc3s2)cc1 ?
POLH inh: -23%; APEX1 inh: 24%; Pol iota inh: 3%; Pol kappa inh: -2%; L3MBTL1 block: inconclusive

How did CCOC(=O)C1=C(COC(=O)C(C)(C)Oc2ccc(Cl)cc2)NC(=O)NC1C (stereo not drawn) do in these assays?
POLH inh: -9%; APEX1 inh: -2%; Pol iota inh: 1%; Pol kappa inh: -13%; L3MBTL1 block: -4%

Results for O=C(Cc1cccs1)Nc1ccccc1 ?
POLH inh: -18%; APEX1 inh: 10%; Pol iota inh: 6%; POLB inh: 70%; Pol kappa inh: -1%; L3MBTL1 block: 1%

Results for O=[N+]([O-])c1ccc(Cl)c(S(=O)(=O)Nc2ccc(-c3ccc(N4CCCC4)nn3)cc2)c1 ?
POLH inh: 45µM*; APEX1 inh: -5%; Pol iota inh: inconclusive; Pol kappa inh: -9%; L3MBTL1 block: 2%

What do the screens show for `O=C(NN=C1c2ccccc2-c2ccccc21)c1ccccc1Br`?
POLH inh: -5%; APEX1 inh: 0%; Pol iota inh: inconclusive; POLB inh: 0.28µM*; Pol kappa inh: -4%; L3MBTL1 block: -13%

What do the screens show for `Nc1cccc2[nH]c(C(F)(F)F)nc12`?
POLH inh: 79µM*; APEX1 inh: inconclusive; Pol iota inh: 40µM*; POLB inh: inconclusive; Pol kappa inh: inconclusive; L3MBTL1 block: inconclusive

Results for Cc1ccc(CCNC(=O)c2cc3cc4cc(C)ccc4nc3s2)cc1 ?
POLH inh: -10%; Pol iota inh: 30%; POLB inh: inconclusive; Pol kappa inh: 3%[60.1 µM]

Results for O=c1cc(-c2ccncc2)oc2c1ccc1ccccc12 ?
POLH inh: -5%; APEX1 inh: inconclusive; Pol iota inh: 56%; POLB inh: inconclusive; Pol kappa inh: -6%; L3MBTL1 block: 2%

Results for O=C(NCc1ccco1)c1nn2c(C(F)(F)F)cc(-c3cccs3)nc2c1Br ?
POLH inh: -15%; APEX1 inh: -11%; Pol iota inh: 5%; POLB inh: 89µM*; Pol kappa inh: -10%

Results for COCCn1c(=S)[nH]c2cc(C(=O)N3CCN(Cc4ccccc4)CC3)ccc2c1=O ?
Pol iota inh: 14%; Pol kappa inh: -13%

What do the screens show for `O=C(OC[C@H]1O[C@](O)(COC(=O)c2cccnc2)[C@@H](OC(=O)c2cccnc2)[C@@H]1OC(=O)c1cccnc1)c1cccnc1`?
APEX1 inh: 7%

What do the screens show for `CSc1nc(N(CCO)CCO)c2sc3nc(-c4ccco4)c4c(c3c2n1)CCC4`?
POLH inh: 1.1µM*; APEX1 inh: 22%; Pol iota inh: 1.8µM*; POLB inh: 1.8µM*; Pol kappa inh: 10µM*; L3MBTL1 block: 2.5µM*

How did COc1cc(/C=C2/SC(=S)N(Cc3ccccc3)C2=O)ccc1O do in these assays?
POLH inh: inconclusive; APEX1 inh: -8%; Pol iota inh: 40µM*; POLB inh: 10µM*; Pol kappa inh: inconclusive; L3MBTL1 block: inconclusive

What do the screens show for `COC(=O)c1sc(-c2ccc(C(C)(C)C)cc2)cc1NC(=O)CSCC(=O)O`?
POLH inh: 89µM*; APEX1 inh: -1%; Pol iota inh: 79µM*; POLB inh: -7%; Pol kappa inh: 9%

How did COc1cccc(NC(=O)/C=C/c2ccco2)c1 do in these assays?
POLH inh: -15%; APEX1 inh: -2%; Pol iota inh: 20%; POLB inh: -8%; Pol kappa inh: -12%; L3MBTL1 block: -12%

How did CCCC(CCC(=O)Nc1cc([N+](=O)[O-])ccc1O)C(=O)O (stereo not drawn) do in these assays?
POLH inh: 5%; APEX1 inh: -4%; Pol iota inh: -11%; POLB inh: 22µM*; Pol kappa inh: -15%; L3MBTL1 block: inconclusive

How did Cc1ccc(N)cc1S(=O)(=O)N(C)C do in these assays?
POLH inh: -15%; APEX1 inh: 3%; Pol iota inh: 73%; POLB inh: -1%; Pol kappa inh: -3%; L3MBTL1 block: -20%

How did COC(=O)C1=C(C)N(Cc2ccco2)C(=O)C1 do in these assays?
POLH inh: 13µM*; APEX1 inh: 14%; Pol iota inh: 11µM*; POLB inh: -17%; Pol kappa inh: 45µM*

How did Cc1cc(C)cc(C(=O)Nc2ccc(N3CCN(C(=O)c4ccco4)CC3)cc2)c1 do in these assays?
POLH inh: -2%; APEX1 inh: -5%; Pol iota inh: 3%; POLB inh: 17%; Pol kappa inh: -20%

What do the screens show for `C=C1c2ccccc2O[C@H](C(=O)OCC)[C@@H]1CC(C)(C)c1ccccc1`?
APEX1 inh: inconclusive; Pol kappa inh: -5%
